Laboratory results from PubChem BioAssay AID1069 (NMMLSC, 2008).
Calls of active or inactive are those of the source.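 The calls were made as follows: active = high combined rank on largest and smallest cell-count-weighted shift across three tests, rank score above 45, floors 50 and 25 (some results past the limit were not filed as active); inactive = the rest.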

Experiment: LNCaP granularity increase inducers, single-point recheck – cell-based, side scatter shift, flow cytometry, confirmation (AID 1069);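 also: LNCaP human prostate cancer cells in low-serum medium with charcoal-stripped FBS; percent of cells with raised granularity gated so DMSO controls show 10%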
Conditions: LNCaP differentiation, 4 d, stronger effect = higher value

Compound	side scatter shift (at 100 µM)	side scatter shift (side scatter shift, at 10 µM) [%]
Cc1ccc(-n2c(SCC(=O)Nc3nccs3)nc3c(c2=O)SCC3)cc1	16.9% (inactive)	9.7
O=C(CCN1C(=O)COc2ccccc21)NCCCN1CCN(c2ccc(F)cc2)CC1	45.3% (inactive)	7.5
Cn1nc(-c2ccc(Cl)cc2)c2cc(C(=O)NCCCN3CCOCC3)sc21	63.6% (active)	27.4
O=c1cc(-c2ccccc2)[nH]c2ccccc12	22.2% (inactive)	9.15
Oc1ccccc1CNc1nc2ccccc2n1CCN1CCCCC1	22.7% (inactive)	12.2
Cc1ccc(-c2noc(CCC(=O)NC3CCN(Cc4ccccc4)CC3)n2)cc1	33.3% (inactive)	4.5
COc1cccc(-c2cc(C(=O)N3CCCc4ccccc43)no2)c1	22.2% (inactive)	1.8
c1ccc(N2CCN(c3nnc(Cc4cccnc4)c4ccccc34)CC2)nc1	17.5% (inactive)	8
CCOc1ccc(OCC)c(NC(=O)C2CCCN(S(=O)(=O)c3c(C)noc3C)C2)c1 (stereo not given)	19.8% (inactive)	2.05
O=C(CSc1c[nH]c2ccccc12)N1CCOCC1	11.4% (inactive)	4.25
COc1cccc(Oc2cnc(N)nc2-c2ccc(OC)cc2O)c1	22.2% (inactive)	6.3
COc1ccc(-c2cc(C(F)(F)F)nc(N3CCN(C)CC3)n2)cc1	25% (inactive)	13.6
Cc1cc(C)c2c(=O)n(CC(=O)NCCCN3CCN(c4ccccc4F)CC3)sc2n1	20% (inactive)	6.8
COc1ccccc1CNC(=O)C1CCN(Cc2nc(-c3cccc(Cl)c3)oc2C)CC1	33.3% (inactive)	3.35
Cc1nc(NCCNC(=O)c2ccco2)c2c(C)c(C)sc2n1	24.1% (inactive)	4.2
Nc1ccc(-n2ccnc2)cc1	37.6% (inactive)	7.5
CCOc1ccc(-c2cc(C(=O)NCCCN3CCN(CC)CC3)c3ccccc3n2)cc1	28.2% (active)	73
CN1CCN(c2oc(COc3ccc(-c4ccccc4)cc3)nc2C#N)CC1	40% (inactive)	10.8
COc1ccc(N2CCN(CCCNC(=O)C3CCCN(S(=O)(=O)c4cnc[nH]4)C3)CC2)cc1 (stereo not given)	32.3% (inactive)	4.05
CCN(CC)CCNC(=O)c1nn(-c2ccc(C)cc2)c(=O)c2c1c1ccccc1n2C	50% (inactive)	5.55
CCOC(=O)N1CCC(NC(=O)c2cc3c(-c4cccc(OC)c4)nn(C)c3s2)CC1	7.7% (inactive)	2.35
Cc1ccc(NC(=O)CCNS(=O)(=O)c2ccc3c(c2)oc(=O)n3C)c(C)c1	1.7% (inactive)	5.85

Compound	side scatter shift (at 100 µM)	side scatter shift (side scatter shift, at 10 µM) [%]
COc1ccc(N2CCN(CCCNC(=O)CN3CCN(Cc4ccccc4C)C3=O)CC2)cc1	15.8% (inactive)	16.6
COc1ccc(N2CCN(c3oc(COc4ccccc4Cl)nc3C#N)CC2)cc1	24.8% (inactive)	9.2
CCCCn1c2c(c3ccccc31)CCc1nonc1-2	20.1% (inactive)	2.8
Cc1cc(=O)oc(C)c1C(=O)NCCCN1CCN(c2ccc(F)cc2)CC1	8.5% (inactive)	5.05
CCOC(=O)c1[nH]c(C)c(C(=O)NC2CCCCCC2)c1C	4.8% (inactive)	8.6
CCn1c(=O)cc(SCC(=O)NCCN2CCN(Cc3ccccc3)CC2)c2ccccc21	70.2% (active)	6.85
Cc1ccc(-c2noc(CCC(=O)NCCCN3CCN(c4cccc(Cl)c4)CC3)n2)cc1	31.8% (inactive)	11.5
Cc1cc(C)n2nnnc2c1C#N	3.9% (inactive)	6.4
Cc1ccccc1-c1nc(CN2CCC(C(=O)NCCCN3CCCC3)CC2)c(C)o1	40% (inactive)	19.4
CCCCOC(=O)Nc1cc(C(=O)OC)ccc1C(=O)OC	21% (inactive)	1.25
CCn1c(SCC(=O)Nc2ccccc2F)nc2c(c1=O)SC(C)C2 (stereo not given)	8% (inactive)	0.85
O=C(Cc1ccc(-n2cccc2)cc1)NCc1cccs1	28.8% (inactive)	13.2
Cc1ccc(C2=Nc3ccccc3NC(C)(c3ccc(C)o3)C2)o1 (stereo not given)	7.1% (inactive)	10.1
Cc1cccc(-c2nc(CN3CCCC(C(=O)NC4CCCCCC4)C3)c(C)o2)c1 (stereo not given)	41.2% (inactive)	10.8
Cc1ccc(-n2nc3cc(Cl)c(NC(=O)c4ccco4)cc3n2)cc1	20.7% (inactive)	2.8
Cc1nc2nc(C)c(CCC(=O)NCCCN3CCN(c4cccc(Cl)c4)CC3)c(C)n2n1	27.9% (inactive)	7.4
Cc1oc(-c2ccc(Cl)cc2)nc1CN1CCC(C(=O)NCCCN2CCOCC2)CC1	41.7% (inactive)	27.7
O=C(NCCCN1CCN(c2cccc(Cl)c2)CC1)c1ccc(N2CCCC2=O)cc1	7.7% (inactive)	10.1
COc1ccc(N2CCN(CCCNC(=O)CCCn3c(=O)[nH]c4ccsc4c3=O)CC2)cc1	7.7% (inactive)	20.6
CCc1ncc(C(O)c2cccc(OC)c2OC)n1C (stereo not given)	1.4% (inactive)	5.25
CCOc1nc(-c2ccccc2O)nc2ccccc12	13.5% (inactive)	8.8
CCN1CCN(C(=O)C2CCN(Cc3nc(-c4cccc(Cl)c4)oc3C)CC2)CC1	16.7% (inactive)	19.1

Compound	side scatter shift (at 100 µM)	side scatter shift (side scatter shift, at 10 µM) [%]
O=C(COc1ccc(S(=O)(=O)N2CCCC2)cc1Cl)NC1CC1	3.1% (inactive)	1.25
CCCCOc1ccccc1NC(=O)Cn1c(-c2nonc2N)nc2ccccc21	19.2% (inactive)	17.4
CN1CCN(CCCNC(=O)c2cc3c(-c4ccc(Cl)cc4)nn(C)c3s2)CC1	14.3% (active)	57
COc1cc2nc(N3CCN(C(=O)C4COc5ccccc5O4)CC3)nc(N)c2cc1OC (stereo not given)	0% (active)	55.2
O=C(c1ccccc1)c1ccc(N2CCNCC2)cc1	63% (active)	7.95
Cc1cc(=O)n2nc(N3CCCC3C(=O)NCc3ccccn3)sc2n1 (stereo not given)	4% (inactive)	7.1
COc1ccc(-c2ccc(-c3noc(-c4ccccc4)n3)c(OC)n2)cc1	56.7% (inactive)	22.5
O=C(CCN1C(=O)COc2ccccc21)NCCCN1CCN(c2ccccc2F)CC1	21% (inactive)	4.4
Cc1oc(-c2cccc(Cl)c2)nc1CN1CCC(C(=O)NCC2CCCO2)CC1 (stereo not given)	33.9% (inactive)	8.8
COc1ccc(CCNC(=O)C2CCCN(Cc3nc(-c4ccccc4C)oc3C)C2)cc1OC (stereo not given)	25% (inactive)	5.4
O=C(c1ccc2c(c1)OCCO2)N1CCCCC1	7.7% (inactive)	8.05
CC1=C(n2nnc3ccccc32)C(c2ccccc2)C(C#N)=C(N)O1 (stereo not given)	26% (inactive)	6.4
O=C(NCc1ccc(Cl)cc1)c1noc2c1CCCC2	8% (inactive)	3.3
COc1ccc2c(c1OC)C(=O)N(C(C)C(=O)O)C2=O (stereo not given)	17.9% (inactive)	5.3
CC(=O)c1cccc(NC2c3ccccc3C(=O)N2Cc2ccc3c(c2)OCO3)c1 (stereo not given)	24% (inactive)	4.25
CCCS(=O)(=O)N1CCCC(C(=O)NCCCN2CCN(c3ccc(F)cc3)CC2)C1 (stereo not given)	8.2% (inactive)	12.3
COc1ccc(-c2cc(C(F)(F)F)nc(N3CCN(Cc4ccccc4)CC3)n2)cc1OC	51.3% (active)	5.3
Nc1ccc(-c2nc3c(Cl)c(N)ccc3[nH]2)cc1	20.2% (inactive)	4.7
Cc1ccccc1Cn1cnc2c(cnn2C(C)(C)C)c1=O	15.4% (inactive)	5.05
CCOC(=O)c1cc2c(=O)n3ccccc3nc2n(CCCOC)c1=NC(=O)c1cccnc1	9.9% (inactive)	5.75
CCc1ccc(-c2nc(CN3CCC(C(=O)NCCN(CC)c4ccccc4)CC3)c(C)o2)cc1	50% (inactive)	24.1
